FAS TE block = blocks the thioesterase domain of human fatty acid synthase; hit rate 0.67% among 360,000; P49327; recombinant FAS-TE, OMFH fluorogenic substrate, fluorescence endpoint; inhibition, % at 15 µM;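 active = compounds whose normalised, plate-corrected inhibition of enzyme fluorescence in the single-dose primary screen is 50% or more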;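 also: 0% = DMSO with enzyme and 100% = substrate without enzyme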
ADAM17 inh = ADAM17 inhibition, QFRET primary screen. AID 720648. recombinant ADAM17, EDANS/DABCYL FRET peptide cleavage. hit rate 0.83% among 370,000. inhibition, % at 6.95 µM;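 active = inhibition above the mean of compounds lying between control limits plus 3 SD, set per campaign, cut at about 8.5% in these data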;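 also: 0% = DMSO-only wells as the low control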
ADAM10 inh = ADAM10 inhibition, QFRET primary screen; recombinant ADAM10, EDANS/DABCYL FRET peptide cleavage, 3 h; inhibition, % at 7 µM; hit rate 0.62% among 370,000; AID 720582;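 active = inhibition above a per-campaign cutoff equal to the mean of compounds falling between control-based bounds plus 3 SD, cut at about 20% in these data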;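 also: 0% = DMSO wells while the 100% control is not disclosed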
NR3A LBD binder = NR3A (human) ligand-binding domain modulation; NR3A LBD differential scanning fluorimetry, Tm shift; 0% = protein alone, 100% = glycine-bound protein; Tm shift relative to glycine control, % at 25 µM; hit rate 2.5% among 340,000; AID 1259313;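 active = melting temperature shift of at least 10% of the positive control shift, at one fixed dose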
KLK7 zymogen act = activators of human kallikrein-7 zymogen. P49862. purified proKLK7, EDANS-DABCYL substrate fluorescence; 100% is mature enzyme control, 0% vehicle. activation, % at 7 µM. hit rate 0.9% among 370,000;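 active = activation above the mean of all tested compounds plus 3 SD, computed per campaign excluding outliers beyond control limits, cut at about 13% in these data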
Target sequence (P49862 whole entry, looked up): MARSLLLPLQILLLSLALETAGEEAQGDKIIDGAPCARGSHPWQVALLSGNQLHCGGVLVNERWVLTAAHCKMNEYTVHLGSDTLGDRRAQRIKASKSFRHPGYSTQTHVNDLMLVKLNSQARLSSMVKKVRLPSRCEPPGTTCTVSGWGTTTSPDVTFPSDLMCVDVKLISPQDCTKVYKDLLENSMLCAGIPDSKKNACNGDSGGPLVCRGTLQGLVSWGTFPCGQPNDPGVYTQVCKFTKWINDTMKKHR
The depositor's hits bear a star; · = no result shown. Compounds with a hit are over-represented: about 4.6% of the library has one in this group of screens.

SMILES | FAS TE block | ADAM17 inh | ADAM10 inh | NR3A LBD binder | KLK7 zymogen act
COc1cc2ccccc2cc1C(=O)N/N=C/c1cccnc1 | -5 | -12 | -27 | 83* | -1
Cc1c(C2Nc3ccccc3C(=O)N2O)cnn1C (centres undefined) | -2 | 0 | -16 | 611* | 0
CCCCOCCCNC(=O)C[C@H]1C[C@@]2(C(=O)OC)C(=C[C@H](C(C)(C)C)O[C@@H]2C)N(Cc2ccccc2)C1=O | · | 2 | 12 | · | 0
OCCN(CCO)c1ccc(C(c2ccc(Cl)cc2)c2ccc(N(CCO)CCO)cc2Cl)c(Cl)c1 | 24 | 7 | 8 | 28* | -1
COc1ccc(N2CCN(CCNS(=O)(=O)c3cccs3)CC2)cc1 | · | -5 | -8 | · | 0
O=C(c1ccccc1)N1CCN(c2ccc([N+](=O)[O-])c(NCc3cccnc3)c2)CC1 | -1 | -1 | 7 | -1 | 0
Cc1cc(N2CCN(c3ccccc3)CC2)nc2ccccc12 | 26 | -6 | -6 | 2 | 1
CCOc1ccccc1OCCCC(=O)OCC(=O)Nc1cccc(Cl)c1 | 12 | 2 | 9 | -8 | 0
Cc1cccc(C2=NN(c3ccc(Br)cc3)[C@@H](C(=O)N3CCOC3=O)[C@@H]2c2ccc(Cl)cc2)c1 | 74* | · | · | 17* | ·
COc1ccc(NC(=O)Cn2nnc(-c3ccccc3NS(=O)(=O)c3ccccc3)n2)cc1 | 21 | · | · | 17* | ·
O=C1CCCC(=O)N1c1ccc(N2CCN(c3ccccc3)CC2)c([N+](=O)[O-])c1 | -6 | -1 | 3 | 2 | 0
CCCC/C=C1/C(c2ccccc2)N(Cc2ccc(OC)cc2OC)C2=NC(c3ccccc3)CC(=O)N21 (centres undefined) | · | -2 | 0 | · | ·
CCOc1ccc2[nH]c(=O)c(CN(CCCN3CCOCC3)Cc3nnnn3Cc3ccc(OC)cc3)cc2c1 | -6 | -49 | -137 | -3 | 0
O=C(CSc1nnc(COc2ccccc2)n1Cc1ccco1)Nc1ccc(OCc2ccccc2)cc1 | · | 2 | 3 | · | 0
Oc1ccccc1-c1nc(NC2CCCC2)c2ccccc2n1 | 39 | -1 | 9 | 19* | 0
Cc1ccccc1CS(=O)(=O)Cc1ccc(C(=O)Nc2cccc(C)c2C)o1 | · | -1 | 10 | · | 0
CCOC(=O)c1ccc(NC(=S)Nc2ccc(Br)cc2N)cc1 | -5 | -5 | -5 | 23* | 0
COc1ccc(/C=N/NC(=O)c2cc3cc(OC)c(OC)cc3[nH]2)cc1 | 1 | -35 | -80 | 4 | 8
CNc1c(NS(=O)(=O)c2ccc(OC)c(Cl)c2)c(=O)oc2ccccc12 | -4 | -9 | -23 | 16* | -2
CCCCN1C(=O)C(CC(=O)NC2CCCCC2)CC(C(=O)N2CCCCCC2)=C1C (centres undefined) | -7 | -5 | -5 | · | 0
N#CCC(=O)Nc1ccc(C(=O)OCC(=O)Nc2ccc3ccccc3c2)cc1 | 6 | -1 | -11 | 30* | 1
Nc1nc2c(-c3ccc(Br)cc3)nnn2c2ccccc12 | -9 | -13 | -10 | 37* | -1
COc1cccc(C(=O)Nc2cc(NC(=O)c3cccs3)ccc2C)c1 | 5 | 1 | -2 | -1 | 0
CCn1c(=S)sc2c(=O)n(CC(=O)Nc3cccc(Cl)c3)c(C)nc21 | 33 | 4 | 12 | 33* | 0
COc1cccc(NS(=O)(=O)c2ccc3[nH]cc(C(=O)NCCC(C)C)c(=O)c3c2)c1 | -4 | 7 | 12 | 18* | 0
SMILES | FAS TE block | ADAM17 inh | ADAM10 inh | NR3A LBD binder | KLK7 zymogen act
CCCC1=NN2C(=N)/C(=C\c3cc(C)n(-c4cc(C)cc(C)c4)c3C)C(=O)N=C2S1 | 24 | -3 | -14 | 12* | 1
O=C(N[C@H](C(=O)N1CCC[C@H]1C(=O)NC1CCCC1)c1ccccc1)c1ccc(Cl)c(Cl)c1 | · | -2 | -5 | · | 1
COCCCNc1nc(-c2ccc(Cl)cc2)nc2ccccc12 | 37 | 1 | 4 | 12* | 0
Cc1ccc(-n2nc3ccc(NC(=O)c4ccco4)cc3n2)cc1 | 16 | -87 | -225 | 10 | -32
NS(=O)(=O)c1ccc(N/N=C/c2ccccc2C(=O)O)c([N+](=O)[O-])c1 | -4 | 2 | 4 | -1 | 0
C[C@H](CO)N1C[C@H](C)[C@@H](CN(C)Cc2ccccc2)Oc2c(NS(=O)(=O)c3ccc(F)cc3)cccc2C1=O | -7 | 0 | 4 | 0 | 1
Cn1cc(-c2cccc3[nH]cc(-c4ccccc4)c23)c2ccccc21 | · | -1 | -6 | · | -1
CC1(C)CC(CC(=O)NC(=S)Nc2ccc([N+](=O)[O-])cc2)C(=O)O1 (centres undefined) | 3 | -2 | 6 | 10* | 0
COCCCNC(=O)C[C@H]1C[C@@]2(C(=O)OC)C(=C[C@H](C(C)C)O[C@@H]2C2CC2)N(CCC2=CCCCC2)C1=O | · | 1 | 0 | · | 0
CCNC(=S)Nc1cccc(NC(=O)c2ccccc2O)c1 | -7 | -88 | -202 | 11* | 1
Nc1nonc1-n1nnc(C(=O)N/N=C/c2ccoc2)c1CSc1ccccc1 | 3 | · | · | 16* | ·
CNC(=O)c1cc(S(=O)(=O)Nc2ccc(C)cc2C)ccc1C | 0 | 1 | -3 | 14* | 0
O=C(O)c1cccc(-n2sc3ccccc3c2=O)c1 | -12 | -4 | 2 | 23* | 0
S=C(NCCc1ccccc1)Nc1ccc(Nc2ccccc2)cc1 | 20 | 2 | 8 | 23* | 1
O=C(NNC(=O)c1cccnc1SCc1cccc([N+](=O)[O-])c1)c1ccccn1 | 11 | 0 | 3 | 18* | 1
O=C(Nc1ncc(S(=O)(=O)c2ccc([N+](=O)[O-])cc2)s1)c1ccc2ccccc2c1 | 9 | 1 | -5 | 22* | 1
c1ccc(OCCSc2nc3ccccc3o2)cc1 | 19 | 0 | -1 | 1 | 0
CC(C)(C)c1ccc(CNc2ccc([N+](=O)[O-])cn2)cc1 | -96 | 4 | 10 | -11 | 0
CC1CC(CCC(=O)NC(=S)Nc2ccc(Cl)cn2)C(=O)O1 (centres undefined) | -7 | -4 | -5 | 16* | 0
O=C(C(=O)N1CCC(CNS(=O)(=O)c2ccccc2)CC1)c1cc2ccccc2o1 | · | -2 | -4 | · | -1
N#CCC(=N)N1CCN(c2ccccc2)CC1 | -2 | -8 | 3 | 1 | 1
CC(C)CN1C(=O)[C@]2(CC(=O)N(C)C2c2ccccc2)c2cc(-n3cc(CCc4ccccc4)nn3)ccc21 (some centres undefined) | · | -3 | -6 | · | 0
O=C(O)COc1ccccc1/C=N/NC(=O)CSc1nnc(SCc2cccc3ccccc23)s1 | 0 | -3 | -3 | -10 | 0
O=C(NN=Cc1ccc(Cl)cc1Cl)c1ccccc1 | 5 | -2 | -1 | · | 0
CCOc1ccc(C(=O)Nc2ccc(NC(=O)c3cccs3)cc2)cc1[N+](=O)[O-] | -10 | -4 | -11 | 28* | 0

Screens: PubChem BioAssay, several laboratories
